# Assay outcomes from PubChem.
# Tau fil binding = qHTS Assay for Tau Filament Binding. AID 596, 2007. recombinant tau filaments, thioflavin S fluorescence, 15 h; filaments grown with octadecylsulfate alongside compound. Potency, µM (top dose mostly 57.1 µM), without a hit: top-dose activity change, negative = inhibition. actives 2% (n = 71,000). Microtubule-associated protein tau (Homo sapiens), P10636;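 also: potency is read from the fitted curve at half-maximal effect; % is scaled to controls: 0 for no effect and ±100 for the full control effect; actives lower thioflavin S fluorescence by blocking filaments or displacing dye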
#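 Thioflavine S fluorescence (ex 450, em 510 nm) reports filaments formed from 1 uM human tau plus 30 uM ODS over 15 h at 37 C (10 mM HEPES pH 7.4, 100 mM NaCl, 5 mM DTT); compounds displacing dye or blocking filaments lower signal.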
# Ub-GFP proteasome = Ubiquitin-GFP Assay; 67,000 tested, under 10 active; Ubiquitin-GFP reporter cells, proteasome inhibition, GFP fluorescence; response scale: untreated = 0%, 10 µM MG-132 = 100%; Potency, µM (highest dose often 45.9 µM), inactives show top-dose activation (GFP accumulation), hits mostly activators; AID 526, 2006; active = well fitted activation curve with a large enough effect, not every such curve was filed as active; inconclusive = small, poorly fitted or top-dose-only effect, or another doubt; inactive = no such curve, though single readings can be large or run the other way; also: potency is read from the fitted curve at half-maximal effect
#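 U2OS cells stably expressing ubiquitin(G76V)-GFP, seeded overnight in 0.5% FBS medium, were exposed to compounds (qHTS, 46 uM to 2.9 nM) for 4 hr at 37 °C. GFP-positive cells were counted by laser cytometry (488 ex/515 em), normalized between basal and 10 uM MG-132.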
# HBB splice mod = qHTS Assay for Modulators of Hemoglobin Beta Chain Splicing; HBB splicing reporter cell assay, activation; EGFP reporter with mutant IVS2-654 intron; response scale: normalised to 500 nM splice-correcting PNA; Potency, µM (doses to about 46.1 µM), inactives show at the top dose activation, hits mostly activators; actives 0.06% (n = 65,000); AID 925, 2007; also: potency is read from the fitted curve at half-maximal effect; 0% is about no effect
#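 Compounds were applied for 2 days to HeLa EGFP-654 cells, 500/well in Optimem with 2% FCS. The reporter's EGFP is disrupted by mis-splicing of beta-globin intron IVS2-654. Readout: summed well GFP fluorescence from 488 nm laser scanning; reference was 500 nM antisense […] 654 PNA.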
# ALOX15B inhib = qHTS Assay for Inhibitors of 15-hLO-2 (15-human lipoxygenase 2) | purified 15hLO-2, xylenol orange hydroperoxide absorbance | actives 0.56% (n = 110,000) | Polyunsaturated fatty acid lipoxygenase ALOX15B (Homo sapiens), O15296 | Potency, µM (highest dose often 57.1 µM), inactives show top-dose activity change, negative = inhibition, hits mostly inhibitors; also: potency is read from the fitted curve at half-maximal effect; % is scaled to controls: 0 for no effect and ±100 for the full control effect; nearly all actives have a fitted effect of over 60% in size
#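 Enzyme 50 nM, AA 45 uM, 25 mM Hepes pH 7.5 + 0.01% Triton X-100; cpd preinc 15 min RT, rxn 90 min RT; stop/detect with 200 uM XO + 300 uM Fe(II) in 50 mM H2SO4, 30 min; A573/A405.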
# ALOX15 inhib = qHTS Assay for Inhibitors of 15-hLO (15-human lipoxygenase) | Potency, µM (titrated, usually from 57.1 µM), inactives show top-dose activity change, negative = inhibition, hits mostly inhibitors | Polyunsaturated fatty acid lipoxygenase ALOX15 (Homo sapiens), P16050 | purified 15hLO-1, xylenol orange hydroperoxide absorbance | actives 1.4% (n = 74,000) | AID 887, 2007; also: potency is read from the fitted curve at half-maximal effect; % is scaled to controls: 0 for no effect and ±100 for the full control effect; nearly all actives have a fitted effect of over 55% in size
#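 Inhibition is scored from a chromogenic endpoint. After 15 min enzyme-compound contact, arachidonic acid (50 uM final) reacts 6 min with 40 nM 15hLO-1 at room temperature, then Fe-XO reagent is added for 30 min and absorbance ratio recorded.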
# GFP derepression = qHTS Assay for Epigenetic Modulators | mouse C127i GFP locus derepression, cytometry, 30 h | Potency, µM (titrated, usually from 46.1 µM), for the others: at the highest dose GFP derepression (activation) | actives 0.09% (n = 68,000) | AID 597, 2007; also: % of control where 0% means no effect
#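 Read-out is the number of GFP-positive cells, scored as fluorescent objects 20 to 120 um wide, reflecting derepression of a silenced CMV-GFP reporter in murine C127i cells after 30 h compound exposure at 37 C.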
# The depositor's hits bear a star; ? = inconclusive; / = no result given; ! = not active in a repeat; [ ] = dose if it differs, or a comment. Only some compounds are listed: those with a hit (about 2.3% of all), similar ones and a draw of the others. Unless noted, calls follow the shape of the dose curve; as a rule, active = well fitted curve in the direction sought with a large enough effect; inconclusive = small, poorly fitted or top-dose-only effect, or another doubt; inactive = no such curve, though single readings can be large; an effect the other way counts as inactive or inconclusive.
SMILES,Tau fil binding,Ub-GFP proteasome,HBB splice mod,ALOX15B inhib,ALOX15 inhib,GFP derepression
COc1ccc2c(c1)OC1(O)COc3cc(OC)c(OC)cc3C1=C2 (centres undefined),/,/,/,-2%,-10%,/
CCC(=O)N1c2ccccc2-c2nnc(SC)nc2OC1c1ccc(N(C)C)cc1 (centres undefined),25µM*,6%,0%,/,2%,/
CCOc1ccccc1C(=O)Nc1nccs1,0%,-2%,0%[57.5 µM],2%,7.9µM*,2%
C[C@@]12C[C@H](O)[C@@H]3[C@H](CCC4=CC(=O)CC[C@]43C)[C@H]1CC[C@@H]2c1csc(N)n1,10%[11.4 µM],13%[9.17 µM],2%[9.22 µM],-3%[11.4 µM],6%[11.4 µM],0%[9.22 µM]
Cc1ccc2[nH]c(=O)c(CN(CCc3ccccc3)C(c3nnnn3Cc3ccco3)C(C)C)cc2c1 (centres undefined),36%,-5%,/,/,?,?
NCCSCCC(=O)O,1%[11.4 µM],-3%[9.17 µM],2%[9.22 µM],-5%[11.4 µM],0%[11.4 µM],0%[9.22 µM]
O=C(O)CSc1cc(-c2ccccc2)nc2ccccc12,-2%[11.4 µM],-4%[9.17 µM],0%[9.22 µM],1%[11.4 µM],-4%[11.4 µM],-3%[9.22 µM]
Oc1c(-c2cc(-c3ccco3)[nH]n2)ccc2ccccc12,16µM*,7%,4%,-17%,-18%,2%
c1ccc2nc3c(nc2c1)c1ccccc1n3CCN1CCOCC1,13µM*,-2%,-1%,-2%,-28%,3%
O=C(Nc1nc(-c2ccccc2)ns1)c1cccs1,-9%,-1%,-2%,-1%,-2%,9%
N#CC1=C(N)N2C(=C(C#N)C13CCCCC3)SC1CCCCC12O (centres undefined),16%,-5%,0%[57.5 µM],-11%,20µM*,-2%
CNCCCC1c2ccccc2C=Cc2ccccc21,5µM*!,8%[20.5 µM],-1%[20.6 µM],40%[25.6 µM],-5%[25.6 µM],-4%[20.6 µM]
Cc1cccc(OCCCCc2c(C)n[nH]c2C)c1C,16µM*,9%,-2%,39%,-8%,0%
O=C(CC1Nc2ccccc2NC1=O)NCCc1ccccc1 (centres undefined),/,/,/,2%,/,/
CCN(CC)CCCC(C)NC(=O)c1ccc(Cc2nc3ccccc3[nH]2)cc1 (centres undefined),/,/,/,/,2%,/
COc1cccc(-c2nccc(NCc3ccccc3OC)n2)c1,-14%,-3%,-1%,-3%,25µM*,-2%[9.22 µM]
COc1ccc(CCNc2cc(=O)[nH]c(N)n2)cc1,16µM*,0%,1%,0%,-10%,2%
O=S(=O)(NCc1ccccn1)c1cccc2cccnc12,-11%,-4%,0%,/,9%,/
CC1Cc2ccccc2N1S(=O)(=O)c1cccc2nsnc12 (centres undefined),25µM*,-10%,2%,-7%,-11%,3%
CSc1ncnc2nc[nH]c12,-4%,-1%,0%,/,-19%,/
Nc1c(C(=O)N2CCCCC2)sc(=S)n1-c1ccccc1,-11%,-7%,0%,-13%,10µM*,-2%
CN(C)c1ccc(NC(=O)Cn2ncn3c(cc4ccccc43)c2=O)cc1,13µM*,11%,3%[1.84 µM],-23%,?,2%
CCNc1nc(SC(C)C(=O)Nc2ccccc2)nc(N2CCOCC2)n1 (centres undefined),6%,2%,0%,0%,3%,-3%
Cc1ccc2c(c1)C(=O)CCN2,/,/,/,-4%,/,/
Cc1noc(C)c1-c1cncnc1NCc1ccccc1,-5%,-3%,2%,10%,14%,5%[9.22 µM]
